Screening data (PubChem BioAssay)
LASV entry inh – blocks Lassa virus binding to or entry into cells; Lassa virus pseudotype entry inhibition, cell reporter; Potency, µM (series often up to 37.9 µM), for inactives: at the top dose activity change, negative = inhibition, usual class: inhibitors; actives 1.2% (n = 300,000); AID 540256; calls by dose curve; tested in HEK293 cells; further: potency means the concentration at half of the fitted maximal effect; nearly all actives have a fitted effect of over 50% in size
VACV Venus inh – inhibitors of vaccinia virus (Venus reporter). Vaccinia virus Venus reporter expression, fluorescence. Potency, µM (titrated, usually from 36.5 µM), without a hit: at the top dose activity change, negative = inhibition, actives largely listed as inhibitors. AID 720580. actives 0.46% (n = 330,000); calls by dose curve; tested in A549 cells; further: potency means the concentration at half of the fitted maximal effect; nearly all actives have a fitted effect of over 30% in size
HCV inh – HCV inhibition | Huh7.5.1 HCVcc-Cre infection, luciferase reporter, 44 h | Potency, µM (series often up to 41.8 µM), for the others: at the highest dose activity change, negative = inhibition, hits mostly inhibitors | actives 3.4% (n = 340,000) | AID 651820; active means well fitted inhibition curve with a large enough effect; inconclusive means small, poorly fitted or top-dose-only effect, or another doubt; inactive means no such curve, though single readings can be large or run the other way; further: potency means the concentration at half of the fitted maximal effect
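A cell-based infection assay in which seeded cells (1,000 per well) receive test compound after 4 h, are inoculated with HCVcc-Cre at approximately 0.5 moi, and are incubated 44 h before luminescence detection.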
HCMV inh – inhibitors of human cytomegalovirus | actives 4.5% (n = 410,000) | activity change, negative = inhibition, % at 57.5 µM | HFF cells, HCMV-luciferase reporter, 72 h; active compounds read low; in the data active means activity change below about -60%; inconclusive means no clear call, values can overlap the other calls; inactive means above about -39%
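Luciferase read-out from HCMV-luciferase-infected HFFs (MOI 1 PFU/cell) 72 h post infection at 37C; compounds added after 16 h cell attachment; activity normalized between buffer-only basal and Salinomycin (10uM) inhibitor controls.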
Vaccinia mCherry – inhibitors of vaccinia virus infection (mCherry reporter signal) | Vaccinia virus mCherry reporter infection, fluorescence | Potency, µM (titrated, usually from 36.5 µM), for inactives: at the top dose activity change, negative = inhibition, hits mostly inhibitors | actives 0.63% (n = 310,000) | AID 720579; calls by dose curve; tested in A549 cells; further: potency means the concentration at half of the fitted maximal effect; nearly all actives have a fitted effect of over 35% in size
MARV entry inh – blocks Marburg virus binding to or entry into cells; Marburg virus pseudotyped entry inhibition, cell reporter; Potency, µM (top dose mostly 37.8 µM), for inactives: at the highest dose activity change, negative = inhibition, usual class: inhibitors; actives 1.8% (n = 300,000); AID 540276; calls by dose curve; tested in HEK293 cells; further: potency means the concentration at half of the fitted maximal effect
* hit, by the source's call; ! = repeats disagree; [ ] = another dose, or the depositor's remark. An excerpt weighted towards active compounds, which were near 7.8% of everything screened. On the % scale 0 is the no-effect control and ±100 the full control effect.

What do the screens show for `O=C(Cn1cc(COc2ccc3ccc(=O)oc3c2)nn1)c1ccc(O)cc1`?
LASV entry inh: inconclusive; VACV Venus inh: -2.9%; HCV inh: 2.51µM*; HCMV inh: 16.2; Vaccinia mCherry: 5.3%

How did CCOC(=O)/C(=C\c1ccc(Cl)cc1)c1nc2sc(C)c(C)c2c(=O)[nH]1 do in these assays?
LASV entry inh: inconclusive; VACV Venus inh: inconclusive; HCV inh: inconclusive; HCMV inh: -75.1*; Vaccinia mCherry: inconclusive; MARV entry inh: inconclusive

What do the screens show for `CCC1=Nc2cc(C(=O)N3CCC(C)CC3)ccc2Sc2ccc(C)cc21`?
LASV entry inh: -4.0%[46.1 µM]; VACV Venus inh: -7.8%; HCMV inh: -3.0; Vaccinia mCherry: -24.7%; MARV entry inh: -34.4%[46.1 µM]

Results for CCCCCC[N+](C)(C)CCSSCC[N+](C)(C)CCCCCC ?
HCV inh: 3.7%; HCMV inh: 5.1

How did CCn1cc(C2=NC(c3ccccc3)CO2)c2ccccc21 (centres undefined) do in these assays?
LASV entry inh: -0.5%; VACV Venus inh: -12.0%; HCV inh: inconclusive; HCMV inh: 9.8; Vaccinia mCherry: 4.5%; MARV entry inh: -9.1%

What do the screens show for `Cc1ccc(NCc2ccc(O)c3ncccc23)cc1C`?
LASV entry inh: inconclusive; VACV Venus inh: -10.9%; HCV inh: inconclusive; HCMV inh: -79.4*; Vaccinia mCherry: -17.1%; MARV entry inh: inconclusive

Results for O=C(N/N=C/c1cccnc1)c1ccccc1 ?
HCV inh: 11.2%; HCMV inh: inconclusive

How did Cc1ccc(Cl)cc1N1CCN(C(c2cccnc2)c2nnnn2C2CCCCC2)CC1 (centres undefined) do in these assays?
LASV entry inh: inconclusive; VACV Venus inh: 51.9%; HCV inh: 10.8%; HCMV inh: -38.6; Vaccinia mCherry: 30.5%; MARV entry inh: 14.6µM*!

How did Cc1ccc(-c2nnc(Nc3ccc(Cl)c(Cl)c3)c3ccccc23)cc1S(=O)(=O)N(C)C do in these assays?
LASV entry inh: inconclusive; VACV Venus inh: -13.0%; HCMV inh: -13.2; Vaccinia mCherry: -17.6%

Results for CC(C)N(C(=O)Cn1cc(S(=O)(=O)Cc2ccc(Cl)cc2)c2ccccc21)C(C)C ?
LASV entry inh: -5.6%[46.1 µM]; VACV Venus inh: -16.6%; HCMV inh: -21.9; Vaccinia mCherry: -17.5%

Results for CCN(CC)CCNC(=O)c1cc2c(=O)n(CC)c3ccccc3c2s1 ?
LASV entry inh: 3.4%[46.1 µM]; VACV Venus inh: -23.5%; HCV inh: inconclusive; HCMV inh: 38.8; Vaccinia mCherry: 2.6%; MARV entry inh: -15.8%[46.1 µM]

What do the screens show for `Cc1ccc(-n2nc(C)c(C(=O)NCCCN3CCN(c4ccccc4F)CC3)c2-n2cccc2)cc1`?
LASV entry inh: inconclusive; VACV Venus inh: -28.6%; HCMV inh: inconclusive; Vaccinia mCherry: inconclusive

How did Cc1ccc(Nc2c(-c3ccc(O)cc3)nc3cccc(C)n23)cc1 do in these assays?
LASV entry inh: -18.4%[46.1 µM]; VACV Venus inh: -16.6%; HCMV inh: 59.0; Vaccinia mCherry: -25.4%; MARV entry inh: 2.2%[46.1 µM]

How did COc1cc(C)c(CN2CCC(Cc3ccccc3)CC2)cc1C do in these assays?
HCV inh: 12.6µM*; HCMV inh: inconclusive

What do the screens show for `O=C1[C@@H]2[C@H]3[C@H](O)[C@H](O)CC(=NOC[C@@H](O)COCc4ccco4)[C@@H]3CC[C@H]2C(=O)N1C1CCCCC1`?
MARV entry inh: -22.0%[14.2 µM]

What do the screens show for `COCCn1c(C)cc(C(=O)COc2ccc(C)nc2[N+](=O)[O-])c1C`?
HCV inh: -18.3%; HCMV inh: -93.9*

What do the screens show for `Cc1csc(NC(=O)c2cc3c(s2)CCCCC3)n1`?
LASV entry inh: 2.24µM*; VACV Venus inh: inconclusive; HCV inh: inconclusive; HCMV inh: inconclusive; MARV entry inh: inconclusive

What do the screens show for `CCOC(=O)C1=C(COC(=O)/C=C/c2ccc(OC)cc2)NC(=O)NC1C` (centres undefined)?
LASV entry inh: inconclusive; VACV Venus inh: -27.4%; HCV inh: 3.16µM*; HCMV inh: -5.0; Vaccinia mCherry: inconclusive; MARV entry inh: -22.6%

How did CN1CCN(C2=Cc3ccccc3Sc3cc(F)ccc32)CC1 do in these assays?
LASV entry inh: -9.6%; VACV Venus inh: inconclusive; HCV inh: inconclusive; HCMV inh: 24.6; Vaccinia mCherry: inconclusive; MARV entry inh: inconclusive
